Results filed as inconclusive are left out. Calls of active or inactive are those of the source. Unless noted, calls come from the whole dose curve; as a rule, active = well fitted curve in the direction sought with a large enough effect; inconclusive = small, poorly fitted or top-dose-only effect, or another doubt; inactive = no such curve, though single readings can be large; an effect the other way counts as inactive or inconclusive.

Experimental findings from PubChem BioAssay (NCATS) are described below.

Test [1] has as its target Transient receptor potential cation channel subfamily V member 1 (Homo sapiens) (UniProt Q8NER1). Kind of test: HTS Assay for Compounds that Act as Enhancers of the Vanilloid Receptor 1 (AID 488979). Note: 0% is about no effect. The method in brief:
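Calcium influx kinetics via Fluo-8 (480/520 nm) in TRPV1-expressing cells, 2000/well cultured overnight at 35.5C. Compound-alone read 3 min (agonist phase), followed by EC20 capsaicin challenge for 2 min (enhancer phase).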

Test [2] concerns the target Thyrotropin receptor (Homo sapiens) (UniProt P16473). Kind of test: qHTS Assay for Antagonists of the Thyroid Stimulating Hormone Receptor (AID 488980). Note: series mostly up to about 58 µM; 0% is about no effect. The method in brief: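 TSHR-HEK293 cells; 70 uM RO 20-1724 PDE inhibitor; compound + EC80 TSH (4 nM final); anti-cAMP cryptate antibody/cAMP-d2 in lysis buffer, 30 min RT; HTRF 665/620 nm read.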
In test [3] the target is D(1A) dopamine receptor (Homo sapiens) (UniProt P21728). The experiment in a line: HTS Assay for Allosteric Agonists of the Human D1 Dopamine Receptor: Primary Screen for Agonists (AID 488981). Note: 0% is about no effect. A digest of the protocol:
(§1)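 Calcium flux in an inducible, force-coupled HEK293 Trex D1 line (overnight at 30 C): agonist mode is the 180 s kinetic read after compound; potentiator mode is the following 180 s read after dopamine at EC20.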

The target is the same in test [4]. The experiment in a line: HTS Assay for Allosteric Agonists of the Human D1 Dopamine Receptor: Primary Screen for Potentiators (AID 488982). Note: 0% is about no effect. A digest of the protocol: as §1
Test [5] has the same target. Kind of test: HTS Assay for Allosteric Agonists of the Human D1 Dopamine Receptor: Primary Screen for Antagonists (AID 488983).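 Note: calcium flux response to an EC80 dopamine challenge measured with no-wash dye; % is set by controls: 0 for no effect and ±100 for the full control effect; nearly all actives have a fitted effect of over 65% in size.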 The method in brief:
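Screening of inducible HEK293 T-REx D1 cells: compound first, EC80 dopamine 180 s later, each phase read kinetically for calcium over 180 s.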

The nature of test [6]: Validation screen for small molecules that induce genotoxicity in human embryonic kidney (HEK293T) cells expressing luciferase-tagged ELG1 (AID 493106). Note: 0% is about no effect. A digest of the protocol:
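Reporter-gene quantitative HTS in HEK293T cells carrying luciferase-tagged ELG1, whose level climbs under genotoxic stress. Compound exposure lasts 16 hr at 37 °C before luciferase detection.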

For test [7], the target named is Thyrotropin-releasing hormone receptor (Homo sapiens) (UniProt P34981). The experiment in a line: qHTS for Small Molecule Agonists and Allosteric Enhancers of Human TRH Receptor: Validation Screen for Agonists (AID 493127;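 active = calcium activation more than 3 SD above the typical response in the agonist read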;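 note: intracellular calcium rise by fluo-8 fluorescence before TRH EC20 addition; 0% is about no effect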). The following applies: TRH receptor agonist cell assay; at 2 µM; stronger effect = higher value. The method in brief:
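Gq-coupled calcium mobilization in TRHR cells after compound addition, monitored kinetically with fluo-8 dye on an FDSS reader.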
On the technique in general: In qHTS, concentration-response curves come from the screen itself.

The nature of test [8]: Nrf2 qHTS screen for inhibitors: Validation (AID 493153; active = well fitted inhibition curve with a large enough effect in the main read-out, with a control signal flat, not every such curve was filed as active). The following applies: Potency: luciferase luminescence; viability change: measured here: cytotoxicity max response. The method in brief:
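Dose-response validation uses reporter A549 cells with firefly luciferase under an antioxidant response element. Compounds stay on cells 18-24 h at 37°C, and luminescence indicates Nrf2-driven transcription.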

Test [9] deals with Galactokinase (Homo sapiens) (UniProt P51570). The experiment in a line: qHTS Validation Assay for Inhibitors of Human Galactokinase (GALK) (AID 493189). Note: 0% is about no effect. A digest of the protocol:
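Luminescence from leftover ATP (Kinase-Glo Plus, 10 min) served as read-out after a 1 h room-temperature reaction of 5 nM GALK, 100 uM galactose and 35 uM ATP at pH8.0.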

For test [10], the target named is Peptidyl-prolyl cis-trans isomerase NIMA-interacting 1 (Homo sapiens) (UniProt Q13526). Kind of test: qHTS Validation Assay to Find Inhibitors of Pin1 (AID 504536; active = well fitted inhibition curve with a large enough effect in the polarisation, with a control signal flat, not every such curve was filed as active; the % refers to the polarisation;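 note: 0% = full Pin1 enzyme wells and -100% = no-enzyme wells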). The method in brief: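 Fluorescence polarization competition: compounds (titration) displace HiFluor-488-labeled Pin1-1b peptide from Pin1 (0.3 uM final) in pH 7.5 HEPES buffer with DTT, 10 min at room temperature; %Activity normalized to no-enzyme wells, curves fitted.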
Chain of Peptidyl-prolyl cis-trans isomerase NIMA-interacting 1 (Homo sapiens) (Q13526 whole entry, looked up): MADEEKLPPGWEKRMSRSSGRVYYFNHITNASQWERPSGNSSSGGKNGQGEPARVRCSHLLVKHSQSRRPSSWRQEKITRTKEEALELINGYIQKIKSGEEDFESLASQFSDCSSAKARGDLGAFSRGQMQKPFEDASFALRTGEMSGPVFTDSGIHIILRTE

The target of test [11] is phosphoglycerate mutase (Leishmania major) (UniProt Q4Q090). Kind of test: qHTS Validation Assay to Find Inhibitors of Phosphoglycerate Mutase (AID 504548). Note: series mostly up to about 58 µM; % is set by controls: 0 for no effect and ±100 for the full control effect. The following applies: Potency: inhibition qHTS. A digest of the protocol:
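Lm PGAM at 1.25 nM final with substrate in 100 mM TEA pH 7.6, 5 mM MgCl2, 0.01% Tween-20; 45 min at room temperature. Kinase-GloPlus added, 10 min, end-point luminescence read.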

Test [12] concerns the target Ubiquitin carboxyl-terminal hydrolase 1 (Homo sapiens) (UniProt O94782). The experiment in a line: Inhibitors of USP1/UAF1: Pilot qHTS (AID 504865).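 Note: rhodamine fluorescence freed from ubiquitin-rhodamine substrate followed over time; top concentration of the series differs between compounds; % is set by controls: 0 for no effect and ±100 for the full control effect; nearly all actives have a fitted effect of over 35% in size.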 A digest of the protocol: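 1nM USP1/UAF1 + cpd, 15 min RT; start w/ Ub-Rho 150nM final; kinetic FL 480/540 nm, 6 reads q60 s. Buffer 50mM HEPES pH 7.8, 0.5mM EDTA, 1mM TCEP, 0.01% Tween-20, 0.1 mg/ml BSA.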
A short description of test [13]: qHTS for Inhibitors of ATXN expression: Validation of Cytotoxic Assay (AID 588349).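 Note: cells exposed to compound for 72 hr; % is set by controls: 0 for no effect and ±100 for the full control effect.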 The method in brief:
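HEK293, compound dose series, 72 hr / 37 degrees C; viability via CellTiter Glo (intracellular ATP).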

Test [14] in a line: qHTS for Inhibitors of ATXN expression: Validation (AID 588378). Note: series mostly up to about 57 µM; % is set by controls: 0 for no effect and ±100 for the full control effect; nearly all actives have a fitted effect of over 75% in size. The method in brief: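 Cells: HEK293-ATXN2-FFLuc, phenol-red free DMEM, 2 h attachment. Compound pin-transfer, 24 h, 37 degrees C, 5% CO2. CellTiter-Fluor 30 min, Ex405/Em525; Bright-Glo 5 min, luminescence 2 s exposure.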
A short description of test [15]: qHTS for Inhibitors of Cell Surface uPA Generation: Validation Assay (AID 493164).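 Note: RAW 264.7 macrophage cells exposed to compound for 18 h; 0% is about no effect.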 A digest of the protocol: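 RAW 264.7, 4000 cells/well, o/n plating; cpd 7-pt 1:5 dilution 2.45 nM–38.3 uM final; 18 h, 37 C/5% CO2; ATP-Lite, 5 s luminescence exposure.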
Test [16] in a line: Validation screen for small molecules that induce DNA re-replication in SW480 colon adenocarcinoma cells (AID 504364). Note: 0% is about no effect. A digest of the protocol:
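Cells are treated 48 hr with test compound, stained 40 min with Hoechst at 37 C, and scanned for nuclear fluorescence; compounds inducing re-replication increase nuclei with elevated intensity.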

Test [17] has as its target Phosphoglycerate kinase, glycosomal (Trypanosoma brucei brucei) (UniProt P07378). Kind of test: qHTS Validation Assay to Find Inhibitors of Phosphoglycerate Kinase (AID 504547).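 Note: control wells lack PGK and mark full inhibition.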 The method in brief:
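Inhibition of the enzyme is judged by a Kinase-Glo Plus luminescent signal following a one-hour incubation at room temperature. Because 1,3-BPG is unstable, it is made in situ by GAPDH at 100nM final; no-PGK wells define the baseline.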

The target of test [18] is ATPase family AAA domain-containing protein 5 (Homo sapiens) (UniProt Q96QE3). Kind of test: Validation screen for small molecules that inhibit ELG1-dependent DNA repair in human embryonic kidney (HEK293T) cells expressing luciferase-tagged ELG1 (AID 493107).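 Note: cells co-treated with the DNA-damaging agent 5-fluorouridine alongside compound; series mostly up to about 46 µM; % is set by controls: 0 for no effect and ±100 for the full control effect; inhibitors lower the ELG1-luciferase luminescence signal; nearly all actives have a fitted effect of over 70% in size.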 A digest of the protocol:
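Quantitative HTS in HEK293T cells carrying luciferase-tagged ELG1, stimulated with 5-fluorouridine alongside compound for 16 hr. Loss of luciferase signal marks inhibition of ELG1 response.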

Chain of Ubiquitin carboxyl-terminal hydrolase 1 (Homo sapiens) (O94782 whole entry, looked up): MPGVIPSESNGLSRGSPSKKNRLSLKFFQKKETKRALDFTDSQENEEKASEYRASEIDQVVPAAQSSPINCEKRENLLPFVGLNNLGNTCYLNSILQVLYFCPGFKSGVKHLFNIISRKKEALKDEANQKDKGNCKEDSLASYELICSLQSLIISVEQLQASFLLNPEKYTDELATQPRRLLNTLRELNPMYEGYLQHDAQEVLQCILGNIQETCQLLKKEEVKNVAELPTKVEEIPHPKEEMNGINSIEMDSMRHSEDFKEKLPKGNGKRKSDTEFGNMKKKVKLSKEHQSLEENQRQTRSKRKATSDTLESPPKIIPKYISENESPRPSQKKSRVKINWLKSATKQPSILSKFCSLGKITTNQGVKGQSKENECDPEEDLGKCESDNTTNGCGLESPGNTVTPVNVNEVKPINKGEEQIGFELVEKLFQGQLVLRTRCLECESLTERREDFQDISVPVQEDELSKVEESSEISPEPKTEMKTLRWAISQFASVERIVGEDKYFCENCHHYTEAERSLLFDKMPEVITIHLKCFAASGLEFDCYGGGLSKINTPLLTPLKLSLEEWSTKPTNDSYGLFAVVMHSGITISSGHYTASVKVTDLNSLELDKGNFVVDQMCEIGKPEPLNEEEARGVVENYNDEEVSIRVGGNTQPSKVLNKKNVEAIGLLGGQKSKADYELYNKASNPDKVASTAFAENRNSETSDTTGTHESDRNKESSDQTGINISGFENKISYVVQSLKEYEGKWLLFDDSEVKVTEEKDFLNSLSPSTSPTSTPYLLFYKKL
Chain of Thyrotropin-releasing hormone receptor (Homo sapiens) (P34981 whole entry, looked up): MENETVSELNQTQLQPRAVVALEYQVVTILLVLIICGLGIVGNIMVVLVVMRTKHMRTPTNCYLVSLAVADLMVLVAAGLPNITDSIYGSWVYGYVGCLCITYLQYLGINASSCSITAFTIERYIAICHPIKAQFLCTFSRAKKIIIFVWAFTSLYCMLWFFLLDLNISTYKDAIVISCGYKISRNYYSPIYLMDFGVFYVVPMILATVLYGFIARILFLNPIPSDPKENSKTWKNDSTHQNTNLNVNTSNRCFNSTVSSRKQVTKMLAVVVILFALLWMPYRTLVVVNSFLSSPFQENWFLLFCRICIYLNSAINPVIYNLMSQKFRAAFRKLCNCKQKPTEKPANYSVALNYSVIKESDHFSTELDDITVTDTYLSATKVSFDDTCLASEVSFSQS
Chain of D(1A) dopamine receptor (Homo sapiens) (P21728 whole entry, looked up): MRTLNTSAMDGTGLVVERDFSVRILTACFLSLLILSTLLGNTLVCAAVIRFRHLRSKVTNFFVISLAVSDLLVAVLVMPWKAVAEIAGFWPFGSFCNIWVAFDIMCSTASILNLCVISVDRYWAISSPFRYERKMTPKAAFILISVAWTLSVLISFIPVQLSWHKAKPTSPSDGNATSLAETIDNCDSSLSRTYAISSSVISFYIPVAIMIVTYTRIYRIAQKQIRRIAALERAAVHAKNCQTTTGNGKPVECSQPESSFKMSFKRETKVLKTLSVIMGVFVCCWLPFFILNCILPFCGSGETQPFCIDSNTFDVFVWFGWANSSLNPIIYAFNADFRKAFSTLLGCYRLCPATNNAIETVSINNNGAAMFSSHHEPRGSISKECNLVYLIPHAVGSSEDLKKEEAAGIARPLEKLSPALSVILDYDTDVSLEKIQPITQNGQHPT
Chain of Thyrotropin receptor (Homo sapiens) (P16473 whole entry, looked up): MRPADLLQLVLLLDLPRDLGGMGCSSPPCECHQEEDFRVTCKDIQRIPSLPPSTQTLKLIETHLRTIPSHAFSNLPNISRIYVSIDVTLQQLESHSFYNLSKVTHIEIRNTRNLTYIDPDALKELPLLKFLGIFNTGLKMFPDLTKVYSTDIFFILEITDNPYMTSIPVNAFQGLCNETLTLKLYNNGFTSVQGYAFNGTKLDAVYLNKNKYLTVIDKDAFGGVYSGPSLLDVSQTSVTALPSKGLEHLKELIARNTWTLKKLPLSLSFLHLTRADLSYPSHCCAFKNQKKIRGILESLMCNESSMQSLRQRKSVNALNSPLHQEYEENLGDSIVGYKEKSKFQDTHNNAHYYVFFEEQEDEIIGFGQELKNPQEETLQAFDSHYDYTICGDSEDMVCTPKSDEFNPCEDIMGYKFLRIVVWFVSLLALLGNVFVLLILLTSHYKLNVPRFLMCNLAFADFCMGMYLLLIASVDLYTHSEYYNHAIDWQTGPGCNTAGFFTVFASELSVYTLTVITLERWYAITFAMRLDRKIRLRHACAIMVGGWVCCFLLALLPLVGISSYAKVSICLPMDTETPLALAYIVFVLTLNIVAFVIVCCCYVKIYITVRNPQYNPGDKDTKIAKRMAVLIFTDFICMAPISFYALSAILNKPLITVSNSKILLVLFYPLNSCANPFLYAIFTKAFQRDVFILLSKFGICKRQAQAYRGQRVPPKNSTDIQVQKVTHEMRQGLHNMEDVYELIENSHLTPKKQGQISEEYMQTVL
Chain of phosphoglycerate mutase (Leishmania major) (Q4Q090 1-553): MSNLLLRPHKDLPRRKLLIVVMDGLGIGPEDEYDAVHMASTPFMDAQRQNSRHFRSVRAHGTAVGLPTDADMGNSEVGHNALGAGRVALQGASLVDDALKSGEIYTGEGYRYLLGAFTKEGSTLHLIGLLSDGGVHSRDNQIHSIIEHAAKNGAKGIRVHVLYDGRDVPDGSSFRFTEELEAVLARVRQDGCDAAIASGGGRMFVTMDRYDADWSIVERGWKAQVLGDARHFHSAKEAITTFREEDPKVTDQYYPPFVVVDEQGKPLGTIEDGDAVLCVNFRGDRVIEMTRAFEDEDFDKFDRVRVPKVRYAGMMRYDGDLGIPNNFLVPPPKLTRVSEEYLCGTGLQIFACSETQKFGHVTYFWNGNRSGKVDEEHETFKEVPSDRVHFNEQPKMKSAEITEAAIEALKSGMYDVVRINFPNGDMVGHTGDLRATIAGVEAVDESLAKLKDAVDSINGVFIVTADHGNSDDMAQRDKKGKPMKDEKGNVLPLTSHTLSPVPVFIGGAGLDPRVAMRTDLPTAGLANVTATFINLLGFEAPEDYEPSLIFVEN
Chain of Transient receptor potential cation channel subfamily V member 1 (Homo sapiens) (Q8NER1 whole entry, looked up): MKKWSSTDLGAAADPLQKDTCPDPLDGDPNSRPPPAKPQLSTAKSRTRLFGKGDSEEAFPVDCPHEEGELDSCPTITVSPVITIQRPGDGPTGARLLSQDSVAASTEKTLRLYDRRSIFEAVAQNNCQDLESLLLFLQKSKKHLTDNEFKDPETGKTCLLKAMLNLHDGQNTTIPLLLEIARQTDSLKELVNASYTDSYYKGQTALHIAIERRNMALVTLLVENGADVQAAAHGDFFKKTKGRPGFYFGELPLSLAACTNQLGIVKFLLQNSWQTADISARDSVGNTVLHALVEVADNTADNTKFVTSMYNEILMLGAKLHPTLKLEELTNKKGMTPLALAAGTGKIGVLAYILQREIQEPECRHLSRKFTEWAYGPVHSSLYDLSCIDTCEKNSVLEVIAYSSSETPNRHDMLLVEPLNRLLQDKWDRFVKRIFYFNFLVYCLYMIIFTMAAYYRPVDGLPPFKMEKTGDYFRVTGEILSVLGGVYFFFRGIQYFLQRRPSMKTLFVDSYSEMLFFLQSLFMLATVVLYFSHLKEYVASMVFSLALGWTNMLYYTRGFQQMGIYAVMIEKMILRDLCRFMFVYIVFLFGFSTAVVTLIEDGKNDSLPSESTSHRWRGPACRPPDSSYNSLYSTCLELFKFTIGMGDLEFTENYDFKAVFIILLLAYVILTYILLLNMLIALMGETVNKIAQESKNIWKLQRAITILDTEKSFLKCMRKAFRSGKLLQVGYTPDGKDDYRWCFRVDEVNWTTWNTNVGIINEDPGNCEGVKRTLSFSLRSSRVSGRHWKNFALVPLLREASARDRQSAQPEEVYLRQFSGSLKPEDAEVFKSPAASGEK
Chain of Galactokinase (Homo sapiens) (P51570 whole entry, looked up): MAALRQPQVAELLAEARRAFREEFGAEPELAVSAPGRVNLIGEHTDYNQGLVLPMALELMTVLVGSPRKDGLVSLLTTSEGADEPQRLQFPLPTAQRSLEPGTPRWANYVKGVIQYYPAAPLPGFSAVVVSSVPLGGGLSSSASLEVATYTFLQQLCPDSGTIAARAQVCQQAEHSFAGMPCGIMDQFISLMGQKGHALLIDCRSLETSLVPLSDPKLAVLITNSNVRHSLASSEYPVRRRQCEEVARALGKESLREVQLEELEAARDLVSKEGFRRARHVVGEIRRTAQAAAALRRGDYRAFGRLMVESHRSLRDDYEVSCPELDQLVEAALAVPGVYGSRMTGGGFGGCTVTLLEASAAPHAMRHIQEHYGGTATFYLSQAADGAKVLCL
Chain of Phosphoglycerate kinase, glycosomal (Trypanosoma brucei brucei) (P07378 whole entry, looked up): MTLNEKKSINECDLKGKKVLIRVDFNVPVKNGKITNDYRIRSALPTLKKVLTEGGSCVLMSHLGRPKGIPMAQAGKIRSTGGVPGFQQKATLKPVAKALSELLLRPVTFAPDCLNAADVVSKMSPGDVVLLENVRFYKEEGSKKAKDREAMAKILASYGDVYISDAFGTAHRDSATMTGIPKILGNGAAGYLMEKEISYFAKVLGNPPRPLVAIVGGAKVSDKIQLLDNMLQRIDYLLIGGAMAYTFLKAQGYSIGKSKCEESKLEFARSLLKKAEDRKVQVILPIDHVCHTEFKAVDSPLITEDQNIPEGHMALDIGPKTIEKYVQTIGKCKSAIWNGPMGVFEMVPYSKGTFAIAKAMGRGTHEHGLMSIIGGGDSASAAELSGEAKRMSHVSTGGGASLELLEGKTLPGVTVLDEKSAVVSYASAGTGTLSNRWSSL

`c1ccc2c(c1)CC(N1CCN(c3cccc4c3OCCO4)CC1)C2`: the outcome in test [1] and in [2] was inactive. Moreover, the Potency entry in test [3], in [4], in test [5], in test [6], in test [8] and in test [9] was “inactive” in each case. The Potency result in test [10], in test [11], in test [12], in [13] and in test [14] was “inactive” each time. Besides, the activation in test [7] was -3.75% (inactive). Further, the viability change in test [8] came out at 3.52%.

As to `NC(N)=NC(N)=Nc1cccc(Cl)c1`, the result in test [1], in test [2] and in [15] was inactive. In addition, the Potency entry in [3], in test [4], in [5], in test [6], in test [9] and in [16] was “inactive” in each case. The Potency entry in [10], in test [17], in test [12], in [13] and in test [14] was “inactive” each time. The activation in test [7] was 1.62% (inactive).

Turning to `CCCCCC(O)CCCC(=O)O` (centres undefined), the result in [1], in test [2] and in test [15] was inactive. Further, the Potency result in test [3], in test [4], in [5], in [6], in test [8] and in test [9] was “inactive” throughout. The Potency entry in test [16], in test [10], in test [17], in [11], in test [12] and in test [13] was “inactive” throughout. For the same compound, the Potency entry in test [14] is “inactive”. The activation in [7] is -0.375% (inactive). Further, the viability change in [8] amounted to 0.592%.

Consider `CCCCS(=N)(=O)CC[C@H](N)C(=O)O` (some centres undefined), for which the outcome in [1], in test [2] and in test [15] was inactive. The Potency entry in test [3], in test [4], in test [5], in [6], in test [8] and in [9] was “inactive” each time. Also, the Potency entry in test [16], in test [10], in [17], in test [11], in test [12] and in test [13] was “inactive” each time. Further, in test [14], the Potency result is “inactive”. In addition, the activation in test [7] was -2.62% (inactive). Further, the viability change in test [8] was found to be 0.751%.

As for `O=c1cc(-c2ccccc2)[nH]c2nc(Cl)ccc12`, the result in [1], in test [2] and in test [15] was inactive. Also, the Potency entry in [3], in [4], in test [5], in [6], in [8] and in [9] was “inactive” each time. The Potency result in test [17], in test [11], in test [13] and in test [14] was “inactive” throughout. Further, the activation in test [7] was -0.438% (inactive). Further, the viability change in test [8] was -13.6%.

`N[C@H]1CONC1=O`: the result in test [1], in [2] and in [15] was inactive. The Potency result in test [3], in test [4], in [5], in test [6], in [18] and in test [8] was “inactive” each time. Also, the Potency result in test [9], in [16], in [10], in [17], in test [11] and in [12] was “inactive” in each case. The Potency entry in test [13] and in test [14] was “inactive” each time. In addition, the viability change in test [8] was 1.32%.

Take `C[N+](C)(C)CC=O`: the result in test [1], in test [2] and in [15] was inactive. In addition, the Potency result in [3], in [4], in test [5], in test [18], in test [8] and in test [9] was “inactive” each time. For the same compound, the Potency entry in [16], in [10], in test [17], in test [11], in test [12] and in [13] was “inactive” in each case. For the same compound, the Potency result in test [14] is “inactive”. Also, the activation in test [7] is 1.56% (inactive). For the same compound, the viability change in test [8] is 2.93%.

Regarding `O=C(O)C1CCNCC1`, the result in [1], in test [2] and in test [15] was inactive. Further, the Potency result in test [3], in test [4], in test [5], in test [6], in test [8] and in test [9] was “inactive” throughout. Moreover, the Potency result in test [10], in test [17], in test [11], in test [12], in test [13] and in [14] was “inactive” in each case. In test [7], the activation was -0.188% (inactive). In test [8], the viability change is -14.4%.
